Source: PubChem BioAssay (The Scripps Research Institute Molecular Screening Center)
In the library only some 1.1% were active in any assay of this set; here they are far more common.
NR2F2 inh: inhibitors of human COUP-TFII (NR2F2). P24468. HEK293T NGFI-A luciferase reporter, luminescence. inhibition, % at 8.6 µM. hit rate 0.7% among 370,000. AID 686940;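 active means inhibition above a per-plate cutoff, mean inhibition of test wells between control levels plus 3 SD, cut at about 38% in these data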;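 further: cells cotransfected with COUP-TFII expression vector driving the NGFI-A reporter; 0% = median of COUP-TF2 test wells and 100% = reporter-only cells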
NCOA1 inh: inhibitors of human steroid receptor coactivator 1 (SRC1); Q15788; HEK293 GAL4-SRC1 luciferase reporter, luminescence; inhibition, % at 3.6 µM; hit rate 0.12% among 360,000; AID 588354;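 active means inhibition above the campaign mean plus 3 SD, with each screening campaign given its own cutoff, cut at about 60% in these data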;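 further: 0% = DMSO treated cells and 100% = gossypol at 36 µM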
GalR3 antag: antagonists of human GalR3. AID 651719. O60755. HEK293 GalR3-CNG cAMP membrane potential fluorescence; galR3 body fused to GalR1 C-terminus. inhibition, % at 3 µM. hit rate 0.44% among 360,000;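 active means inhibition above the screen-wide average plus 3 SD, cut at about 13% in these data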;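 further: forskolin and galanin both at EC90 stimulate the cells; cAMP rise reported by CNG channel membrane potential dye signal; 0% = forskolin plus galanin with DMSO and 100% = forskolin alone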
NCOA2 inhibitor: human SRC2 (NCOA2) inhibition; HEK293 GAL4-SRC2 luciferase reporter, luminescence; inhibition, % at 9 µM; hit rate 0.17% among 370,000; Q15596;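 active means inhibition above the mean inhibition of all tested compounds plus 3 SD, set per campaign, cut at about 52% in these data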;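 further: 0% = DMSO treated cells and 100% = cells given Gossypol at 36 µM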
Target sequence (Q15596 whole entry, looked up, the tested form may be a part): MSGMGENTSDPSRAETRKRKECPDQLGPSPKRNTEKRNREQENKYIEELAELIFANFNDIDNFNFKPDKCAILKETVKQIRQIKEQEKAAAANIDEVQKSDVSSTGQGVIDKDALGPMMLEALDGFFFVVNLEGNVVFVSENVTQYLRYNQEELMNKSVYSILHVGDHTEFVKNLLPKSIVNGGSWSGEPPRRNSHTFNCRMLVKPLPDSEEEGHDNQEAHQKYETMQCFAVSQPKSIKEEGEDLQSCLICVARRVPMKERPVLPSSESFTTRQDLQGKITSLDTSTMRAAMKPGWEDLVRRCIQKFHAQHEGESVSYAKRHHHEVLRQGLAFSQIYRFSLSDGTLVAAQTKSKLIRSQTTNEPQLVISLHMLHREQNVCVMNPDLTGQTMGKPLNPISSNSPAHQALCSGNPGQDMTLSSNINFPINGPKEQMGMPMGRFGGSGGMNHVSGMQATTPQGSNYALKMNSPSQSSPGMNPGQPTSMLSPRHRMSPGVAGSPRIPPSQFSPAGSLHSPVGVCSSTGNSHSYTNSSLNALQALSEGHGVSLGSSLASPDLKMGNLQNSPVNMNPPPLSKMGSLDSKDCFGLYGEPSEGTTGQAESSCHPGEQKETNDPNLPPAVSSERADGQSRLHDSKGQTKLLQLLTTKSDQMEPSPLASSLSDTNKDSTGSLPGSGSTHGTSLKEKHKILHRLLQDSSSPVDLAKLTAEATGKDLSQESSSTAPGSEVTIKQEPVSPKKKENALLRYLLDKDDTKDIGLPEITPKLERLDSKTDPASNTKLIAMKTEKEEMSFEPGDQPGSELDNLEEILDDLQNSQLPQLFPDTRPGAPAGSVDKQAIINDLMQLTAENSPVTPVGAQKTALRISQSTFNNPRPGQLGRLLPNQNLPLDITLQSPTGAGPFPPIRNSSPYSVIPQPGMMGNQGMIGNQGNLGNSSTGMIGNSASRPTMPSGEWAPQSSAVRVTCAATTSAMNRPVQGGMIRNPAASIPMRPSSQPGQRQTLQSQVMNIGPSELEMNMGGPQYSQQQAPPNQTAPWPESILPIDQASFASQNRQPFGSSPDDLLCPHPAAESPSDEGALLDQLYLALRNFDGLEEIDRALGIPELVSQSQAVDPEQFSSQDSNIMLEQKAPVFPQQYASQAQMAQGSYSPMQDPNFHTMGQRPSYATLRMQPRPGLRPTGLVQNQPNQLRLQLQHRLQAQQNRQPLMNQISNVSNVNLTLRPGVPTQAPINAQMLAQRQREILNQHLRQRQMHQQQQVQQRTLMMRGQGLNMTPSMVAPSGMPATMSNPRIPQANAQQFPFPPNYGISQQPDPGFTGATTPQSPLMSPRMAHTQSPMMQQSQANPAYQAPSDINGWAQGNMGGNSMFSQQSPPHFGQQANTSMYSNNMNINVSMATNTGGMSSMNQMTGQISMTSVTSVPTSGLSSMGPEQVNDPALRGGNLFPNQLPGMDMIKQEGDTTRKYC
SRC3 inh: inhibitors of human steroid receptor coactivator 3 (SRC3); Q9Y6Q9; HEK293 GAL4-SRC3 luciferase reporter, luminescence; inhibition, % at 3.6 µM; hit rate 0.17% among 360,000; AID 588352;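 active means inhibition above a per-campaign cutoff, the mean of all compounds plus 3 SD, cut at about 60% in these data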;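 further: 0% = DMSO-treated cells and 100% = gossypol-treated cells at 36 µM; higher means less SRC3-driven luciferase light from the GAL4 reporter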
NR5A2 inv ag: NR5A2 inverse agonism in reporter assay; O00482; HEK293T StAR-luciferase reporter, LRH-1 transfected, 24 h; inhibition, % at 3.6 µM; hit rate 0.13% among 360,000; AID 602396;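 active means inhibition above the mean inhibition of all tested compounds plus 3 SD, cut at about 73% in these data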;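 further: 0% = DMSO wells and 100% = reporter-only cells lacking LRH-1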
GalR3 antag conf: confirmation of human galanin receptor 3 antagonists | shares compounds with GalR3 antag | HEK293 GalR3 CNG cAMP biosensor, membrane potential fluorescence; galR3 fused to GalR1 carboxy tail; challenged with forskolin and galanin at EC90 | inhibition, % at 3 µM | hit rate 59% among 1,600 | AID 652245;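 active means inhibition above the primary screen's cutoff, the mean inhibition of all screened compounds plus 3 SD, cut at about 13% in these data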;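 further: 0% = forskolin plus galanin and 100% = forskolin alone with DMSO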
HEK-CNG parental: parental cell agonism counter-screen for GalR3 antagonists. shares compounds with GalR3 antag. activation, % at 3 µM. hit rate 10% among 1,600. HEK293-CNG parental cells, cAMP membrane potential fluorescence; normalised: DMSO wells 0%, forskolin wells 100%. AID 652268; in the data active means activation above about 1.3%
Gal4-VP16 ctr: inhibits VP16 reporter, flagging COUP-TFII antagonist hits. AID 687007. HEK293 Gal4-VP16 luciferase reporter, luminescence. inhibition, % at 8.5 µM. hit rate 25% among 2,500. shares compounds with NR2F2 inh; in the data active means inhibition above about 13%
COUP-TFII conf: COUP-TFII (NR2F2) inhibition, confirmation assay | shares compounds with NR2F2 inh | HEK293 NGFI-A luciferase reporter, luminescence | inhibition, % at 8.5 µM | hit rate 45% among 2,500;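 active means mean inhibition over three repeats above a set limit taken from the earlier primary screen, cut at about 38% in these data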;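 further: 100% = cells given the luciferase reporter alone without the COUP-TF2 vector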
Active calls of the source: *; · = no result shown.

SMILES	NR2F2 inh	NCOA1 inh	GalR3 antag	NCOA2 inhibitor	SRC3 inh	NR5A2 inv ag	GalR3 antag conf	HEK-CNG parental	Gal4-VP16 ctr	COUP-TFII conf
Cn1nc(C(C)(C)C)cc1C(=O)NCc1cc(F)cc2c1OCOC2	63.3*	-1.3	95.4*	26.6	26.1	38.0	111.1*	-0.4	6.0	60.7*
CCCCCCCn1ccc(=N)cc1	80.2*	22.7	15.8*	2.7	24.4	79.3*	32.6*	-0.2	23.6*	76.7*
Cc1cc(C)nc(/N=C(\N)Nc2ccc(OCCC(C)C)cc2)n1	58.4*	21.6	44.6*	11.9	40.5	26.1	30.0*	6.2*	18.3*	38.0*
C=CCN1C(=O)[C@@H](CC(=O)N2CCOCC2)[C@]2(C(=O)OCC)CCCCC/C=C/12	6.4	·	·	15.0	·	·	·	·	·	·
O=C(COc1ccc(Br)cc1Br)NC1CCCC1	47.2*	-53.1	42.2*	17.0	-35.1	-22.9	72.9*	-0.1	-122.6	-3.1
COc1ccc(-c2c3c(=O)n(C)c(=O)n(C)c3cn2-c2ccccc2O)cc1	-11.1	-9.0	-0.5	19.5	7.3	15.7	·	·	·	·
CCN(C1CCCCC1)S(=O)(=O)c1ccc(S(=O)(=O)NCc2ccncc2)cc1	54.7*	9.6	16.0*	2.2	6.7	22.4	48.9*	-0.6	0.6	31.9
O=c1c2ccccc2nc(N/N=C/c2ccc(O)cc2)n1O	-3.8	-38.6	-0.3	-34.0	-57.5	-55.3	·	·	·	·
CCCCCC[n+]1ccccc1/C=C/c1ccc(N(C)C)cc1	92.2*	71.5*	15.9*	22.7	82.2*	98.4*	16.1*	40.8*	25.1*	89.3*
COC(=O)[C@]12C[C@H](CC(=O)NCC34CC5CC(CC(C5)C3)C4)C(=O)N(Cc3ccco3)C1=C[C@H](C(C)(C)C)O[C@@H]2C	1.0	·	·	-1.7	·	·	·	·	·	·
O=C(Nc1ccc(Cl)cc1)N1CCN(Cc2nc3ccccc3c(=O)[nH]2)CC1	1.3	·	·	-15.0	·	·	·	·	·	·
C=CCOc1ccc(-c2nc3c(c(=O)[nH]c(=O)n3Cc3ccccc3)n2CCCOC)cc1	1.0	-14.8	-7.6	-32.5	8.6	6.5	·	·	·	·
NS(=O)(=O)c1ccc(NC(=S)N2CCN(c3ccc(Cl)c(Cl)c3)CC2)cc1	37.9*	0.8	20.8*	-4.3	27.3	13.8	36.7*	-1.9	13.2*	23.6
COc1ccc(OC)c2sc(N3CCc4ccccc4C3)nc12	-17.9	3.6	3.3	-4.5	2.7	-15.4	·	·	·	·
O=C(c1ccc(CNS(=O)(=O)c2ccccc2)cc1)N1CCN(Cc2ccccc2)CC1	58.3*	19.1	20.9*	26.9	19.0	37.7	9.9	-0.4	-3.6	15.6
COc1ccc(NS(=O)(=O)c2cccc(NC(=O)c3ccc(Cl)nc3)c2)cc1	75.2*	23.1	82.2*	7.0	10.5	49.4	96.5*	-0.1	3.1	65.9*
CC(C)(C)c1ccc(-n2ncc3c2CCCC3NC(=O)C2(C(N)=O)CC2)cc1 (stereo not drawn)	65.3*	-12.1	91.8*	27.4	28.6	29.5	113.9*	0.0	-8.2	59.9*
COc1ccc2ccccc2c1C=NNC(=O)c1cc(-c2ccc(C)cc2)n[nH]1	-11.4	·	·	11.1	·	·	·	·	·	·
Cc1cc(OCC(=O)Nc2ccncc2)cc(C)c1Br	58.0*	19.4	64.9*	-0.7	21.0	34.5	61.9*	-0.1	-3.4	36.6
CC(C)(C)N(Cc1cn(CC2CCCCC2)nn1)S(=O)(=O)c1ccccc1Br	-14.8	·	·	13.4	·	·	·	·	·	·
Cc1nn(-c2ccccc2)c(Cl)c1/C=C(/CC(=O)O)c1nc2ccccc2s1	5.4	4.3	-5.8	12.4	-2.9	-8.1	·	·	·	·
COC(=O)[C@]12C[C@H](CC(=O)N3CCCCC3)C(=O)N(CCc3ccc(OC)c(OC)c3)C1=C[C@H](COCc1ccccc1)O[C@@H]2C	-7.2	·	·	-3.9	·	·	·	·	·	·
CCOC(=O)[C@]12CCCCC/C=C\1N(Cc1ccc(OC)cc1)C(=O)[C@H]2CC(=O)NCc1ccc(OC)c(OC)c1	4.7	·	·	-24.5	·	·	·	·	·	·
COc1cc(S(=O)(=O)NCc2ccncc2)ccc1Br	56.3*	5.2	63.1*	15.6	13.3	26.4	90.1*	-0.3	7.7	43.5*
COc1ccc(S[C@]2(C(=O)N3CCN(c4ncccn4)CC3)CC(=O)N(c3ccc(C#N)cc3)[C@@H]2c2ccc(OC)cc2)cc1	11.1	·	·	-35.1	·	·	·	·	·	·
SMILES	NR2F2 inh	NCOA1 inh	GalR3 antag	NCOA2 inhibitor	SRC3 inh	NR5A2 inv ag	GalR3 antag conf	HEK-CNG parental	Gal4-VP16 ctr	COUP-TFII conf
CCCCOc1ccc(C(=O)Nc2ccncc2)cc1	51.1*	-8.6	56.7*	-13.4	9.3	27.5	101.8*	-0.1	-59.6	33.5
CC(=O)c1ccc(N2CCN(C(=S)Nc3ccc(Oc4ccccc4)cc3)CC2)cc1	69.0*	13.9	81.9*	0.6	22.8	12.7	96.6*	-1.2	-0.4	56.0*
COc1ccc(-n2cc(COC(=O)NCCc3c[nH]c4ccccc34)nn2)cc1	-1.0	·	·	18.4	·	·	·	·	·	·
C[n+]1c2n(c3ccccc31)N=C(c1cc(C(C)(C)C)c(O)c(C(C)(C)C)c1)CS2	80.7*	6.9	19.3*	9.2	59.8	79.4*	29.7*	17.2*	28.5*	86.8*
N#Cc1nc(N2CCCC2)nc(N2CCCC2)n1	46.8*	2.5	98.2*	15.2	17.2	19.1	111.6*	-0.1	-5.9	33.5
CCC(=O)/C=C1/Sc2ccccc2N1CC	-8.1	-7.7	-5.2	-22.9	-0.5	1.3	·	·	·	·
COc1ccc(C(=O)OC(C)CN2CCOCC2)cc1OC (stereo not drawn)	17.1	4.0	·	10.5	-51.4	-9.4	2.8	-0.1	·	·
Cn1c(CN2CCCCC2)nc2cc(NC(=O)c3cccc(Br)c3)ccc21	49.3*	-11.6	17.6*	-26.1	-15.3	32.2	38.1*	0.1	-42.6	10.8
COC(=O)[C@]12C[C@H](CC(=O)NCc3cccs3)C(=O)N(CCc3ccc(OC)c(OC)c3)C1=C[C@H](C1CCCC1)O[C@@H]2C	-3.0	·	·	-32.5	·	·	·	·	·	·
O=C1CCC2(CCC(c3ccccc3)CC2)N1CC[C@@H](O)c1ccccc1 (stereo partly drawn)	14.6	·	·	·	·	·	·	·	·	·
